# APOBEC3G inh – APOBEC3G DNA deaminase inhibitors, primary screen, biochemical, fluorescence, single-stranded DNA substrate, uHTS | inhibition, % at 20 µM | DNA dC->dU-editing enzyme APOBEC-3G (Homo sapiens), Q9HC16 | recombinant A3G, ssDNA deamination FAM/TAMRA fluorescence | 0.28% of 330,000 active;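 active = inhibition of at least 40% at 20 µM, with no more than 30% in the related APOBEC3A deaminase screen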;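 note: plate controls were DMSO wells with A3G for no effect and wells lacking A3G enzyme for full effect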
# Target sequence (Q9HC16 whole entry, looked up): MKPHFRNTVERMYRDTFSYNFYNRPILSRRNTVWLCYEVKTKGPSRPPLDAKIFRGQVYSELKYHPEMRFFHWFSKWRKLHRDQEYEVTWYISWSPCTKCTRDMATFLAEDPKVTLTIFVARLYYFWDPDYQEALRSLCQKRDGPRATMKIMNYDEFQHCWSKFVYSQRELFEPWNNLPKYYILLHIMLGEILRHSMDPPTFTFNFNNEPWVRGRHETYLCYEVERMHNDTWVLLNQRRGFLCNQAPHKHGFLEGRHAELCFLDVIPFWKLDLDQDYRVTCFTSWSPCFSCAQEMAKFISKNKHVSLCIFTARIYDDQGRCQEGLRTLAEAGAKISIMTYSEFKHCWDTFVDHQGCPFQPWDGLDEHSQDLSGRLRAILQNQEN
# PfG6PD inh – PfG6PD enzyme inhibitors, primary screen, biochemical, fluorescence intensity, uHTS. PfGluPho enzyme, NADPH resazurin-diaphorase fluorescence. inhibition, % at 20 µM. 0.78% of 350,000 active. AID 504690, 2011;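 active = inhibition reaching at least a set limit at 20 µM in the primary screen, cut at about 59% in these data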;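 note: 0% = DMSO wells with substrate and 100% = DMSO wells lacking glucose-6-phosphate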
# H9c2 TAG inh – inhibitors of triacylglycerol accumulation, primary screen, cell-based, uHTS, fluorescence, H9c2; inhibition, % at 12.5 µM; AID 651582, 2012; H9c2 cells, Nile Red lipid (TAG) fluorescence; cells loaded with 200 µM oleic acid; 0.66% of 230,000 active;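 active = pattern-corrected inhibition of lipid staining of at least 50% with the nuclear-stain viability signal not falling by more than 50%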;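 note: 0% = DMSO wells and 100% = triacsin C control wells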
# NadD block – inhibitors of S. aureus NadD, primary screen, biochemical, colorimetric, uHTS; Nicotinate-nucleotide adenylyltransferase NadD (Staphylococcus aureus N315); inhibition, % at 20 µM; 0.78% of 360,000 active; purified NadD enzyme, colorimetric absorbance read-out; in the data active = inhibition above about 26%
# APOBEC3A inh – APOBEC3A ssDNA deaminase inhibitors, primary screen, selectivity assay for APOBEC3G inhibitor project, biochemical, FAM/TAMRA oligo cleavage fluorescence. DNA dC->dU-editing enzyme APOBEC-3A (Homo sapiens), P31941. recombinant A3A, FAM/TAMRA ssDNA deamination fluorescence. inhibition, % at 20 µM. 0.41% of 330,000 active. AID 493011, 2011;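 active = at least 40% inhibition at 20 µM here, with at most 30% in a related deaminase screen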;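 note: plate controls were A3A with DMSO for no effect and wells lacking A3A enzyme for full effect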
# Target sequence (P31941 whole entry, looked up): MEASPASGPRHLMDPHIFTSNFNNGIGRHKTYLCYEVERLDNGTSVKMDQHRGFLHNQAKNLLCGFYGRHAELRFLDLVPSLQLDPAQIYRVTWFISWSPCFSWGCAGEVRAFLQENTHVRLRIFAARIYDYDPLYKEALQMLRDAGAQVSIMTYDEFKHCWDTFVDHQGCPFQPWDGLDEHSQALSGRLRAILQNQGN
# H9c2 protect – cardioprotection against H2O2-induced cell death, primary screen, uHTS, H9c2 cells, ATPLite luminescence; protection from H2O2 cell death, % at 20 µM; AID 588492, 2011; 0.63% of 360,000 active; H9c2 cardiomyocytes, H2O2 injury protection, 2 h;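 active = compounds giving at least 50% protection of heart cells from peroxide-induced death in the single-dose screen, raw or plate-pattern-corrected value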;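 note: 0% = DMSO wells with peroxide and 100% = DMSO wells without peroxide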
# A3A conf – APOBEC3A deaminase inhibitors, retest, confirmation, selectivity assay for APOBEC3G inhibitor project, biochemical, single concentration, fluorescence readout | shares compounds with APOBEC3A inh | inhibition, % at 20 µM | 63% of 1,400 active | recombinant A3A, ssDNA deaminase UDG fluorescence assay;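 active = inhibition reaching a set limit, 80% of the first screen's cutoff, at 20 µM in any replicate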;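 note: plate controls were DMSO wells with A3A for no effect and wells lacking A3A enzyme for full effect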
# UDG ctr A3A – E. coli UDG inhibitors, confirmation, counter-screen for APOBEC3A inhibitor project, biochemical, single concentration, fluorescence, FAM/TAMRA oligo | shares compounds with APOBEC3A inh | UDG counterscreen, FAM/TAMRA uracil oligo fluorescence | inhibition, % at 20 µM | 1,000 tested, under 10 active; call rule not given here
# An asterisk follows results filed as active; . = no result shown. In the library only some 2.9% were active in any assay of this set; here they are far more common.
SMILES,APOBEC3G inh,PfG6PD inh,H9c2 TAG inh,NadD block,APOBEC3A inh,H9c2 protect,A3A conf,UDG ctr A3A
Cc1ccc(/C=C2/C(=O)NC(=O)N(CCc3ccc(F)cc3)C2=O)o1,-5,7,4,3,-2,12,.,.
C[N+]1(C)[C@@H]2CC[C@H]1CC(OC(=O)C(c1ccccc1)c1ccccc1)C2 (some centres undefined),21,-2,.,10,46*,8,61*,.
CN(C)c1ccc(/C=C2/C(=O)NC(=O)N(Cc3ccco3)C2=O)cc1,20,13,.,12,60*,8,39*,-4
CN1C2CNC(=O)CC1C1CCC2C1 (centres undefined),.,-6,7,0,.,-2,.,.
Cc1sc2ncnc(N3CCC(C(=O)Nc4ccc(C#N)c(Cl)c4)CC3)c2c1C,7,11,13,20,53*,-12,10,.
CCOc1cccc(CNCCc2c(C)[nH]c3ccc(OC(F)(F)F)cc23)c1O,-4,23,.,1,0,-20,.,.
CCOC(=O)/C(CCCN(CC)CC)=N\O,19,2,3,-2,75*,14,78*,1
COc1ccc(S(=O)(=O)N2Cc3cnnn3-c3ccccc3C2C#N)cc1 (centres undefined),.,14,4,-4,.,15,.,.
C[N+](C)(C)c1ccccc1,14,14,-1,3,70*,7,78*,-2
O=C1NC(=O)N(c2ccc3c(c2)OCO3)C(=O)/C1=C\c1ccc(-c2ccccc2C(=O)O)o1,26,45,-6,3,76*,7,65*,-2
CC(C)[N+](C)(CCC(C(N)=O)(c1ccccc1)c1ccccc1)C(C)C,15,30,-5,11,68*,-4,83*,3
COc1cccc(Oc2coc3cc(OC(=O)N(C)C)ccc3c2=O)c1,-5,8,.,-3,99*,-4,6,1
C=Cc1ccc(Cn2c(C(=O)O)c(C=O)c3ccccc32)cc1,5,-6,-3,-8,74*,-2,17,.
Cc1ccccc1NC(=O)N1Cc2ccccc2-n2nncc2C1,.,16,5,3,.,-5,.,.
O=c1[nH]c(=S)[nH]c(O)c1N=Nc1ccc(SC(F)F)cc1,-4,0,-1,0,-3,-16,.,.
C[C@@H]1CCC2[C@@H](C)C(=O)O[C@@H]3OC4(C)CCC1[C@@]23OO4 (some centres undefined),-5,-7,.,.,-4,.,.,.
COC(=O)C1=C(c2ccc(OCc3ccccc3)c(F)c2)C[C@@H]2CC[C@H]1N2C,.,2,13,3,.,-1,.,.
O=C1NCN(c2ccccc2)C12CCN(C(c1cc3ccccc3o1)c1nnnn1C1CCCCC1)CC2 (centres undefined),.,.,.,12,.,-12,.,.
O=C1NC(=O)N(CCc2ccc(F)cc2)C(=O)/C1=C/c1ccco1,27,26,-4,34*,74*,6,52*,6
COc1ccc(N=C2SCCCN2C)cc1,24,-9,-9,9,48*,-3,72*,1
O=S(=O)(c1cccc2ccccc12)N1Cc2ccccc2-n2nncc2C1,.,-9,-13,5,.,-8,.,.
CC1=C(N2CC2)C(=O)C(CO)=C(N2CC2)C1=O,.,22,107,5,.,-13,.,.
COc1ccc2[nH]cc(CCN=C(N)N)c2c1,14,1,8,9,54*,10,28*,-2
CCC(C)C1NC(=O)C(NC(=O)C(CC(C)C)N(C)C(=O)C2CCCN2C(=O)C(C)O)C(C)OC(=O)C(Cc2ccc(OC)cc2)N(C)C(=O)C2CCCN2C(=O)C(CC(C)C)NC(=O)[C@H](C)C(=O)[C@H](C(C)C)OC(=O)CC1O (some centres undefined),.,5,124,-3,.,11,.,.
O=C(NCC1=C(c2ccc3ccccc3c2)C[C@@H]2CC[C@H]1N2Cc1ccco1)c1nccs1,.,16,3,2,.,8,.,.
SMILES,APOBEC3G inh,PfG6PD inh,H9c2 TAG inh,NadD block,APOBEC3A inh,H9c2 protect,A3A conf,UDG ctr A3A
O=[N+]([O-])c1cc(S(=O)(=O)c2ccc(O)c([N+](=O)[O-])c2)ccc1O,14,-8,.,2,70*,2,84*,1
CCCC[N+]12CCC(CC1)C(=C(c1ccccc1)c1ccccc1)C2,12,9,.,19,97*,-4,71*,0
COC(=O)C1=C(c2ccccc2OCc2ccccc2)C[C@@H]2CC[C@H]1N2C(=O)NCc1cccc(F)c1,-9,17,33,-9,-7,6,.,.
Fc1cccc(-c2ccc3c(c2)CNCc2cnnn2-3)c1,.,.,.,1,.,8,.,.
CC(=O)OC1N=C(c2ccccc2)c2cc(Br)ccc2NC1=O (centres undefined),-7,-5,8,-4,30,7,.,.
C=C1C(O)(c2ccccc2)C2CC[N+]1(C)CC2 (centres undefined),22,8,.,3,76*,-3,74*,5
C[C@@H]1CC2(CCCC[N+]2(C)C)C[C@H]1C,28,4,7,15,81*,-1,68*,-2
COc1ccc(CN2C(=O)NC(=O)/C(=C\c3ccco3)C2=O)cc1,26,27,9,19,47*,-1,62*,2
C[N+]1(CC2COC(c3ccco3)O2)CCCCC1 (centres undefined),25,-3,1,16,60*,-5,66*,-1
CCCCCCC[n+]1ccc(-c2cc[n+](CCCCCCC)cc2)cc1,28,-4,.,19,58*,-3,75*,-2
CCC(=O)C(CCN1CCOCC1)(c1ccccc1)c1ccccc1,-4,-1,9,-2,-4,-3,.,.
COc1ccc2c3c1OC1C(O)C=CC4C(C2)[N+](C)(C)CCC341 (centres undefined),16,29,.,14,71*,6,51*,.
C[C@H]1CN([C@@H](C)CO)C(=O)CCCn2nncc2CO[C@@H]1CN(C)C(=O)Oc1ccccc1,.,-7,-4,8,.,-6,.,.

# Assay outcomes deposited in PubChem by Sanford-Burnham Center for Chemical Genomics.
